About 83,000 compounds went through this panel and 20% of them were active in at least one assay; those are over-represented in the sample as a whole.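 The test compound was applied at a single concentration to cells in 96-well plates for 48 hours, and percent growth was recorded.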 Unmarked numbers belong to inactive results. The source made the active and inactive calls.
system: UACC-62 melanoma; experiment: NCI-60 one-dose screen, 48 h (100 = growth as untreated, 0 = no growth, -100 = all killed); conditions: 10 µM unless noted
Protocol: Growth inhibition of the UACC-62 human tumor cell line is measured as a screen for anti-cancer activity. Cells are grown in 96 well plates and exposed to the test compound for 48 hours. Compounds are tested at a single concentration, which is 10^-5 M for most compounds. The reported endpoint is percent growth (GI% or GIPRCNT), where numbers from 0 - 100% represent growth inhibition, and numbers from -100% - 0 represent cell death. For example, a value of 40 represents 60% growth inhibition. A value of 0 means no net growth occurred over the course of the experiment. A value of -40 indicates 40% of cells at the beginning of the experiment died by the end of the experiment. A value of -100 means all cells are dead at the end of the experiment.
NCI-60 Human Tumor Cell Lines Screen was performed using the standard one-dose NCI protocol, which is described in more detail at https://dtp.cancer.gov/discovery_development/nci-60/default.htm.
Compounds with GIPRCNT values below 10 were considered active. Activity score was based on GIPRCNT using the following formula: […]
Score is 0 for GIPRCNT values of 100 or above, 50 for GIPRCNT values of 0, and 100 for GIPRCNT values of -100.

In order of falling growth:
1. O=S(=O)(O)CC(O)CN1CCN(CCO)CC1 (stereo not given)  117%
2. O=c1[nH]nc(SC2CCCCC2)c(=O)[nH]1  113%
3. O=S(=O)(Cc1ccccc1)c1ccccc1  111%
4. O=C(c1ccc(O)cc1)c1ccc(O)cc1  110%
5. NCCCN  109%
6. CC(=O)NC(N)=S  109%
7. O=C(O)CCCc1ccccc1  108%
8. O=P(O)(O)OCC(O)CO (stereo not given)  108%
9. O=C(OCC(O)C1OC(c2ccccc2)OC(COC(=O)c2ccccc2)C1O)c1ccccc1 (stereo not given)  108%
10. Cc1nc2c(ccc3ccccc32)s1  107%
11. O=C1c2ccccc2C(=O)c2c1ccc(C(=O)O)c2[N+](=O)[O-]  106%
12. CN(C)c1nc2c([nH]1)c(=O)n(C)c(=O)n2C  105%
13. O=[N+]([O-])c1ccc(Cl)c(S(=O)(=O)O)c1  105%
14. NC(=O)N/N=C\c1ccco1  103%
15. N/N=C(/Cc1ccccc1)NNC(N)=S  101%
16. CCCC(=O)Nc1ccc2c(c1)CN1C(=O)c3ccccc3C1=N2  100%
17. CC(=O)c1ccc(C)c(N)c1  99.9%
18. C=CCNC(=O)c1ccc(OC)cc1  99.1%
19. COc1ccc(C(=O)C(Br)C(Br)C(=O)O)cc1 (stereo not given)  98.4%
20. CN(C)/N=C/c1ccccc1O  98.4%
21. Cc1cc2ccccc2c(O)c1C#N  97.7%
22. CC(=O)c1c[nH]c2ccccc12  97.5%
23. COCCCC/C(=N\OCCN)c1ccc(C(F)(F)F)cc1  97.5%
24. CC1(C)/C(=C\CO)C2CCC1C2 (stereo not given)  97.3%
25. Cc1cccc(C(=O)N(C(C)C)C(C)C)c1  96.5%
26. NC(=O)NC(=O)c1ccc(Cl)cc1  96.1%
27. C=CC(O)CCC (stereo not given)  95.9%
28. O=C(CS)Nc1ccc2ccccc2c1  94.1%
29. C#Cc1cccc(NC(=O)c2ccc(Cl)cc2Cl)c1  87.9%
30. Nc1nc(OCc2ccccc2)c2[nH]cnc2n1  86.1%
31. Cc1nc2ccccc2c2nnc(SCC(=O)N(Cc3ccccc3)c3ccccc3)n12  84.7%
32. CCOC(=O)C1=C(Nc2ccc(Br)cc2)C(=O)N(CC)C1  84.2%
33. Cc1ccc(C)n1-c1ccsc1C(=O)NNC(=O)CCl  82.7%
34. O=[N+]([O-])c1ccc(-c2noc(-c3cccs3)n2)cc1  76.6%
35. CN(C)c1ccc2oc(=O)c3ccccc3c2c1  68.8%
36. COc1ccccc1NC(=O)C1=C(C)NC(C)=C(C(=O)Nc2ccccc2OC)C1c1cccc([N+](=O)[O-])c1  54.5%
37. CN(C)c1ccc2nc3ccc(=N)cc-3sc2c1  36%
38. Nc1nc(N)c2cc(S(=O)(=O)c3cccc(C(F)(F)F)c3)ccc2n1  32.5%
39. COc1cc(C2c3cc4c(cc3C3OC(=O)C2C3CO)OCO4)cc(OC)c1OC (stereo not given)  29.7%

Oc1ccc(Cc2ccccc2)c2cccnc12 was tested, and the growth was -14% (active).
